This is a sample that favours compounds with a hit; in the whole collection about 11% have one here.
G9a block: blocks human histone lysine methyltransferase G9a. Q96KQ7. G9a H3K9 monomethylation, AlphaScreen, 2 h. Potency, µM (titrated, usually from 102 µM), inactives show top-dose activity, negative = inhibition, usual class: inhibitors. actives 8.8% (n = 350,000); also: % is scaled to controls: 0 for no effect and ±100 for the full control effect; nearly all actives have a fitted effect of over 75% in size
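Readings reflect AlphaScreen signal from monomethyl-H3K9 antibody detection. HMT at 20 nM; substrate b-H3K9 500 nM; cofactor SAM 20 uM; 2 h RT reaction; compounds tested as titrations in qHTS with 15 min preincubation.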
PLK1 PBD inh: inhibitors of human PLK1 polo-box domain binding; Plk1 PBD binding of FITC phosphopeptide, fluorescence polarization; Potency, µM, for inactives: max response, negative = inhibition, actives largely listed as inhibitors; actives 2.8% (n = 360,000); AID 720504; also: series mostly up to about 57 µM; % is scaled to controls: 0 for no effect and ±100 for the full control effect; nearly all actives have a fitted effect of over 65% in size
JMJD2A Tudor: blocks the human JMJD2A Tudor domain; O75164; AlphaScreen JMJD2A-Tudor / H3K4me3 peptide binding; Potency, µM (highest dose often 114 µM), for inactives: at the top dose activity change, negative = inhibition, actives largely listed as inhibitors; actives 4.4% (n = 390,000); AID 504339; also: % is scaled to controls: 0 for no effect and ±100 for the full control effect; nearly all actives have a fitted effect of over 50% in size
VDR inh: inhibitors of human vitamin D receptor; P11473; VDR-SRC2-3 peptide fluorescence polarization, 2 h; Potency, µM, inactives show max response, negative = inhibition, hits mostly inhibitors; actives 0.93% (n = 400,000); AID 504847; also: % is scaled to controls: 0 for no effect and ±100 for the full control effect
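Two reagent solutions held at 4 deg C in the dark were dispensed, compounds pinned at 23 nl, and the mixture incubated 2 h at room temperature. Read-out: fluorescence polarization of VDR–SRC2-3 peptide binding.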
BAZ2B inh: inhibitors of human BAZ2B bromodomain; Q9UIF8; AlphaScreen BAZ2B-H3K14Ac peptide displacement; Potency, µM (top dose mostly 114 µM), inactives show top-dose activity change, negative = inhibition, actives largely listed as inhibitors; actives 4.4% (n = 360,000); AID 504333; also: % is scaled to controls: 0 for no effect and ±100 for the full control effect; nearly all actives have a fitted effect of over 60% in size
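AlphaScreen displacement of biotin-H3(5-23)K14Ac peptide (50 nM final) from BAZ2B (50 nM final) in PBS pH 7.4, 0.01% Tween-20; complex preformed 30 min RT, then compounds (top 110 uM) 30 min RT, beads 20 min dark.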
HP1b chromo inh: inhibitors of HP1-beta chromodomain binding to methylated histone tails | actives 0.56% (n = 390,000) | P83916 | AlphaScreen HP1-beta / biotin-H3K9me3 peptide binding | Potency, µM (series often up to 114 µM), for inactives: at the highest dose activity change, negative = inhibition, hits mostly inhibitors; also: nearly all actives have a fitted effect of over 70% in size
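AlphaScreen: HP1-beta (50 nM) preformed 30 min with biotin-H3(1-18)K9me3 peptide (50 nM) in PBS pH 7.4, 0.01% Tween-20. Compound added for 30 min at RT, then streptavidin donor/nickel chelate acceptor beads (10 ug/mL) for 30 min.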
The depositor's hits bear a star; ? = inconclusive; nt = no result given; [ ] = another dose, or the depositor's remark. Calls follow the shape of the dose curve; as a rule, active = well fitted curve in the direction sought with a large enough effect; inconclusive = small, poorly fitted or top-dose-only effect, or another doubt; inactive = no such curve, though single readings can be large; an effect the other way counts as inactive or inconclusive. Potency is read from the fitted curve at half-maximal effect.

SMILES | G9a block | PLK1 PBD inh | JMJD2A Tudor | VDR inh | BAZ2B inh | HP1b chromo inh
CCOC(=O)CSc1nnnn1-c1cccc2ccccc12 | 10µM* | -8.2% | 11.6% | -6.1% | 12.8% | 74.7%
COc1ccccc1NC(=O)NCCC1=CCCCC1 | 6.2% | 23.8µM* | -21.6% | ? | 3.3% | -9.9%
Cc1ccc(NC(=O)c2cc(S(=O)(=O)N3CCOCC3)ccc2Cl)cc1S(=O)(=O)N1CCOCC1 | nt | -1.5% | -21.8% | -1.1% | nt | 22.7%
CCn1c(C(=O)N2CCC(C(=O)NCCc3ccc(C)cc3)CC2)cc2sccc21 | 2.1%[59 µM] | nt | -16.0% | -7.8% | -17.5% | 19.7%
COC(=O)C1=C(C)N(C)C(=O)NC1c1cc2c(cc1[N+](=O)[O-])OCO2 (stereo unspecified) | ? | -19.0% | -2.0% | -12.5% | 50.1µM* | 28.8%
COc1ccc(Nc2c(-c3ccccn3)nc3ccc(Cl)cn23)cc1 | 39.5%[59 µM] | nt | ? | 8.9% | 1.58µM* | 43.0%
COC(=O)c1c(SC)nc2ccccc2c1OCc1cccc(C)c1 | 92.0%[59 µM] | nt | 238.6% | 7.1% | 287.8% | 220.8%
COCCCN(C(=O)c1cc(-c2ccco2)nc2ccccc12)c1c(N)n(Cc2ccccc2)c(=O)[nH]c1=O | 44.7µM* | -18.6% | ? | -1.1% | ? | -12.3%
Cc1cccc(S(=O)(=O)NC(=O)C2(C)CCN2C(=O)Cc2ccccc2)c1 (stereo unspecified) | nt | -8.7% | nt | nt | nt | nt
CCOc1ccc(-n2nc3ccc(NC(=O)c4cccc(F)c4)cc3n2)cc1 | 3.5%[59 µM] | nt | -6.0% | 23.9% | -16.3% | 46.2%
COc1cc(Cl)c(C)cc1NC(=O)CSc1ncc(S(=O)(=O)c2ccc(C(C)(C)C)cc2)c(=O)[nH]1 | -48.9%[59 µM] | nt | 89.1µM* | -13.6% | 25.1µM* | -21.4%
CC1CCC2C(=O)N(c3ccccc3OC(=O)c3ccccc3F)C(=O)C2C1 (stereo unspecified) | 31.3% | -11.1% | 4.9% | -8.4% | -22.0% | 14.4%
CCOC(=O)/C(=N\Nc1cc(C(F)(F)F)ccc1Cl)N(CC)CC | 3.55µM* | -0.1% | -30.1% | ? | ? | 7.0%
CC(/C=C1\SC(=S)N(NC(=O)c2ccc(O)cc2)C1=O)=C\c1ccccc1 | ? | -6.8% | ? | 1.5% | 31.6µM* | ?
CC1(C)C(=O)NCCN1C(=O)CC1C(=O)NCCN1Cc1cccc(C(F)(F)F)c1 (stereo unspecified) | 44.7µM* | -20.4% | -10.7% | 19.8% | -14.8% | 34.7%
Cc1ccc(S(=O)(=O)NCC2CCC(C(=O)NCCc3ccccc3)CC2)cc1 (stereo unspecified) | -21.1%[59 µM] | nt | -22.3% | -0.7% | 1.9%[57.1 µM] | -9.1%
COc1ccc(C2C(C(N)=O)=C(C)Nc3nc(SCc4ccccc4Cl)nn32)cc1OC (stereo unspecified) | 12.1%[59 µM] | nt | -16.0% | 1.9% | 5.7% | 16.8%
COc1ccc(CNC(=O)CCn2c(=O)c3cccn3c3ccc(F)cc32)cc1 | 21.1% | 26.7µM* | ? | ? | -15.9% | 25.2%
C=C[C@@]1(C)CC(=O)[C@@]2(O)[C@@]3(C)[C@@H](O)CCC(C)(C)[C@@H]3[C@H](OC(=O)CCN(C)C)[C@H](OC(C)=O)[C@@]2(C)O1 | nt | nt | nt | 6.7% | nt | nt
CC1=CC(=O)C=C(C)C1=NOC(=O)/C=C\c1ccccc1 | -8.4%[59 µM] | 1.34µM* | -22.7% | 2.4% | -1.6% | 0.9%
CC(C)C(C(=O)O)N1C(=O)/C(=C/c2ccc(Br)cc2)SC1=S (stereo unspecified) | nt | nt | nt | 5.01µM* | nt | nt
O=c1[nH]c(Nc2ccccc2Cl)cc2ccccc12 | nt | -12.1% | -6.9% | 0.0% | nt | 27.3%
O=[N+]([O-])c1cccc(Nc2nc(Cl)nc(Cl)n2)c1 | ? | -6.5% | -28.6% | -22.8% | 89.1µM* | 9.8%
COc1ccc(S(=O)(=O)NCC2CCC(C(=O)NCc3ccco3)CC2)cc1 (stereo unspecified) | -3.5% | 10.6µM* | -22.6%[11.4 µM] | -6.1% | 5.8% | -17.4%
NC(N)=N/N=C/c1ccc(OCc2ccccc2)c(OCc2ccccc2)c1 | ? | -8.9% | ? | -10.5% | 39.8µM* | ?
SMILES | G9a block | PLK1 PBD inh | JMJD2A Tudor | VDR inh | BAZ2B inh | HP1b chromo inh
CCOC(=O)C1C(=O)CC(C)(O)C(C(=O)OCC)C1c1ccc(N(CC)CC)cc1 (stereo unspecified) | 14.1µM* | -6.7% | -23.2% | -4.1% | -19.0% | 5.4%
CCCCOc1ccc(C(=O)N/C(=C/C=C/c2ccccc2)C(=O)NC)cc1 | -50.2% | -20.3% | -31.1% | -10.9% | -28.6% | 6.8%
C/C(CC1CC2=C(CC1(C)C)C(C)(C)CCC2)=N\NC(N)=S (stereo unspecified) | 31.6µM* | 16.8µM* | -33.7% | 79.4µM* | -21.3% | ?
CCOC(=O)c1cc(-c2ccccc2)sc1N | 8.91µM* | 11.9µM* | ? | ? | ? | ?
Cc1ccccc1NC(=O)Cc1nnc(SCC(=O)NC2=NCCS2)n1C | ? | -1.8% | 25.1µM* | -5.0% | -1.5% | -7.9%
C/C(=N\NC(=O)CCCNc1ccc(C)cc1)c1ccccn1 | 15.8µM* | -2.8% | ? | 3.7% | 56.2µM* | 7.4%
O=C(NCCCN1CCCC1)C1CCN(C(=O)c2cc3sccc3n2Cc2ccc(F)cc2)CC1 | 50.1µM* | -2.2% | -18.9% | 13.2% | ? | 16.3%
CCOc1ccc(NC(=S)NC(=O)Cc2ccccc2)cc1 | ? | -2.9% | 6.2% | -10.6% | -26.5% | 38.8%
Cc1nonc1CN(C)C(=O)CC1C(=O)NCCN1Cc1cccc(C(F)(F)F)c1 (stereo unspecified) | 50.1µM* | -13.6% | -16.1% | -3.3% | -8.1% | 43.8%
CCN(CC)S(=O)(=O)c1cc(NC(=O)C2=COCCO2)ccc1Cl | 50.1µM* | -5.7% | -26.0% | -9.6% | -2.3% | -5.8%
O=C1/C(=C/c2cccs2)SC(=S)N1CCCC(=O)N(CCO)c1ccccc1 | 13.9%[59 µM] | -5.1% | -22.5% | 13.4% | -17.4% | 4.6%
CCOc1ccccc1CN1CCNC(=O)C1CC(=O)NC1CCCCC1 (stereo unspecified) | -4.9%[0.0925 µM] | -11.1% | -26.7% | -7.9% | -18.4% | 40.1%
COC(=O)c1cnn(-c2ccc(Cl)cc2)c1/C=N/NC(N)=S | 6.4% | 1.1% | -10.1% | -25.7% | 1.8% | 35.5%
CC(C)c1ccccc1NC(=O)CNC(C)c1ccc(F)cc1 (stereo unspecified) | 22.0% | 2.8% | 0.7% | -5.8% | 2.7% | 36.0%
CCOC(=O)CSc1c(-c2cccs2)[nH]c2ccccc12 | 12.9% | -19.4% | -15.4% | ? | 0.3% | 27.1%
Cc1ccc(Nc2c(-c3c[nH]c4ccccc34)nc3cc(C)ccn23)cc1 | ? | nt | 25.1µM* | 6.6% | ? | ?
CSc1nnc(C)c(/C=C/Nc2ccc(F)cc2F)n1 | ? | -6.1% | -34.5% | 18.0% | ? | 20.8%
COc1ccccc1CNC(=O)CCc1nnc2ccc(NCCCN3CCCC3=O)nn12 | 27.7% | 21.2µM* | -27.5% | -8.7% | -3.5%[57.1 µM] | 18.8%

From PubChem BioAssay
